Reference: PubChem BioAssay (EPA / NIEHS)
Values joined by “and” are separate entries in the source; they are usually repeats but may differ in a detail not shown here. Identical values can stand only once. More than one record can exist for a structure, and the calls need not agree. Active and inactive are the calls of the source. How the source made its calls: active means hit-call score of the fitted dose curve at least 0.9, where 1 is the maximum; inactive means score below 0.9.

Assay: BSK_4H_SRB: Viability Assessment in the BioMAP Diversity Plus: 4H Assay (AID 2283027);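 further: cells exposed to compound for 24 h before staining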;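 on AC50: curves fitted both ways versus DMSO so AC50 may be loss or gain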
Settings: primary human endothelial cells (HUVEC)
Method: BSK_4H is a cell-based, multiplexed-readout assay that uses umbilical vein endothelium, a human vascular primary cell, with measurements taken at 24 hours after chemical dosing in a 96-well plate.BSK_4H_SRB is an assay component measured in the BSK_4H assay. It measures […] related to cell death using Sulforhodamine staining technology.Data from the assay component BSK_4H_SRB was analyzed into 1 assay endpoint. This assay endpoint, BSK_4H_SRB, was analyzed with bidirectional fitting relative to DMSO as the negative control and baseline of activity. Using a type of viability reporter, gain or loss-of-signal activity can be used to understand changes in the signaling. Furthermore, this assay endpoint can be referred to as a primary readout, because this assay has produced multiple assay endpoints where this one serves a signaling function. To generalize the intended target to other relatable targets, this assay endpoint is annotated to the cell morphology intended target family, where the subfamily is cell conformation.
The levels of cell surface (or secreted, indicated by the prefix "s") biomarker endpoints were measured by ELISA. Overt cytotoxicity to cells in confluent adherent cultures (all systems other than the BT system) was assessed by measuring total protein levels using sulforhodamine B (SRB) staining in parallel cultures at the time of biomarker measurements, indicated as SRB endpoints. For proliferation assays for adherent cell types, individual cell types are cultured at sub-confluence and relative cell numbers quantified by SRB staining at time points optimized for each system (48 h: 3C and CASM3C systems; 72 h: BT and HDF3CGF systems; 96 h: SAg system). SRB was performed by staining cells with 0.1% SRB after fixation with 10% TCA and reading wells at 560 nm.Viability and proliferation of PBMC (T cells) was quantified by Alamar Blue reduction for the SAg and BT systems. For PBMC viability (referred to as PBMC Cytotoxicity within the assay endpoint names), cells were plated (75,000/well in a 96-well plate) and then chemical samples added for 1 h before addition of activators, SEB and TSST-1 (20 ng/mL final concentration each). Cells were incubated for 90 h. Then, Alamar Blue (20 uL/well) (Invitrogen, Cat DAL1100) was added for 6 h, and the plates were read with a fluorescence microplate reader at 546/580 nm (excitation/emission). For PBMC proliferation, cells were plated and activated as above but incubated for only 16 h prior to addition of Alamar Blue. Plates were read after 6 h.
In the case of `Clc1ccccc1Cl`, the outcome is reported as “inactive”.
For `O=[N+]([O-])c1ccc(Oc2ccc(Cl)cc2Cl)cc1`, the outcome was “inactive”.
For `C[C@]12C=CC3=C4CCC(=O)C=C4CC[C@H]3[C@@H]1CC[C@@H]2O`, the outcome was “inactive”.
In the case of `COC(=O)Nc1nc2ccccc2[nH]1`, the AC50 is reported as 14.5 µM (active).
With `CC(O)CCO` (stereo not given) the outcome was “inactive”.
With `[O-][Cl+]O` the outcome was “inactive”.
In the case of `Cn1cc(-c2ccccc2)c(=O)c(-c2cccc(C(F)(F)F)c2)c1`, the outcome is reported as “inactive”.
In the case of `Oc1ccc2ccc3cccc4ccc1c2c34`, the AC50 is reported as 31.5 µM (active).
In the case of `Nc1cc(Cl)cc(C(=O)O)c1Cl`, the outcome is reported as “inactive”.
In the case of `Nc1ccc(Oc2ccc(N)cc2)cc1`, the outcome is reported as “inactive”.
In the case of `OCCCBr`, the outcome is reported as “inactive”.
For `Nc1ccc([N+](=O)[O-])cc1`, the outcome was “inactive”.
In the case of `O=C(Oc1ccc(Br)cc1)N1CCN2CCC1CC2`, the outcome is reported as “inactive”.
In the case of `ClCCOCCCl`, the outcome is reported as “inactive”.
In the case of `OCCCl`, the outcome is reported as “inactive”.
With `ClC1=C(Cl)C2(Cl)C3C(Cl)C=CC3C1(Cl)C2(Cl)Cl` (stereo not given) the AC50 was 33.4 µM (active).
For `c1ccc(N=Nc2ccccc2)cc1`, the outcome was “inactive”.
In the case of `CCC(C)c1ccc(O)cc1` (stereo not given), the outcome is reported as “inactive”.
For `CCCCC(CC)COC(=O)c1ccc(C(=O)OCC(CC)CCCC)c(C(=O)OCC(CC)CCCC)c1` (stereo not given), the outcome was “inactive”.
For `CCCSC(=O)N(CCC)CCC`, the outcome was “inactive”.
In the case of `CS(=O)(=O)NC(=O)c1cc(Oc2ccc(C(F)(F)F)cc2Cl)ccc1[N+](=O)[O-]`, the outcome is reported as “inactive”.
With `CCOc1cccc(C2(N3CCN(c4ccccc4)CC3)CCC(C)CC2)c1` (stereo not given) the outcome was “inactive”.
In the case of `c1ccc(NNc2ccccc2)cc1`, the outcome is reported as “inactive”.
In the case of `Oc1ccccc1Cl`, the outcome is reported as “inactive”.
In the case of `CCN(CC)N=O`, the outcome is reported as “inactive”.
With `O=C(O)C1C2CCC(O2)C1C(=O)O` (stereo not given) the outcome was “inactive”.
For `N#CC(Br)Br`, the outcome was “inactive”.
For `CCN(CC)CCO`, the outcome was “inactive”.
With `Brc1ccc(Oc2ccccc2)cc1` the outcome was “inactive”.
In the case of `CCNS(=O)(=O)C(F)(F)C(F)(F)C(F)(F)C(F)(F)C(F)(F)C(F)(F)C(F)(F)C(F)(F)F`, the outcome is reported as “inactive” and the AC50 is reported as 45.1 µM (active) and 47.3 µM (active).
In the case of `c1ccc2c(c1)-c1cccc3cccc-2c13`, the outcome is reported as “inactive”.
In the case of `Clc1ccc(Cl)c(Cl)c1`, the outcome is reported as “inactive”.
With `O=[N+]([O-])C(Br)(CO)CO` the AC50 was 20 µM (active).
For `CCOC(=O)[C@]1(c2ccccc2)Oc2ccccc2[C@@H]1N`, the outcome was “inactive”.
For `CC(C)(O)c1cnn2c(-c3ccc(F)c(-c4c(F)cccc4C#N)c3)cnc2n1`, the AC50 was 28.9 µM (active).
With `CC(C)N(Cc1ccccc1)C(=O)C(C)(C)C` the outcome was “inactive”.
With `CC(C)(OOC(C)(C)c1ccccc1)c1ccccc1` the AC50 was 32.3 µM (active).
With `Nc1ccc(N=Nc2ccccc2)cc1` the AC50 was 13.1 µM (active).
In the case of `CCCCOC(=O)c1ccccc1C(=O)OCc1ccccc1`, the outcome is reported as “inactive”.
